# Measured values reported in PubChem BioAssay (NCATS).
# Where “and” joins values, the source holds several entries; their conditions need not be identical. Equal values may be shown once. Records with an inconclusive call do not appear. Calls of active or inactive are those of the source. Unless noted, calls follow the shape of the full dose curve.
# How the values were obtained:
# [1] = target: Vitamin D3 receptor (Homo sapiens) (UniProt P11473); assay: qHTS assay for small molecule agonists of vitamin D receptor signaling (AID 588543);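 also: 0% = DMSO basal and 100% = reference agonist control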
# Summary of the method: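 Measured: β-lactamase reporter activity (CCF4, 405 nm excitation, 460/530 nm emission) in HEK293T VDR-UAS-bla cells after 16 h compound exposure at 37 °C. Normalization against 50 nM 1α,25-dihydroxyvitamin D3 and DMSO; Hill-fit EC50.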
# [2] = target: Estrogen receptor (Homo sapiens) (UniProt P03372); assay: qHTS assay for small molecule agonists of estrogen receptor alpha signaling (AID 588514);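 also: 0% = vehicle only and 100% = reference agonist; nearly all actives have a fitted effect of over 70% in size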
# Summary of the method: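 EC50 and efficacy came from Hill fits of beta-lactamase reporter signal (CCF4 dye, 2 h at room temperature) scaled between DMSO and 20 nM 17-beta-estradiol. Agonist mode: HEK293 ER-alpha-UAS-bla cells in charcoal/dextran-stripped serum medium, 18 h compound exposure at 37 C.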
# [3] = target: Glucocorticoid receptor (Homo sapiens) (UniProt P04150); assay: qHTS assay for small molecule agonists of glucocorticoid receptor signaling (AID 588532; active = well fitted curve in the direction sought with a large enough effect in the signal ratio, with a control signal flat; the % refers to the signal ratio;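 also: 100% = dexamethasone at 0.1 µM and 0% = DMSO only wells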); conditions: HeLa MMTV-bla, beta-lactamase ratio, agonist, 18 h; activation: stronger effect = higher value, percent of dexamethasone control, DMSO zero
# Summary of the method: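 Quantitative HTS using CellSensor MMTV-bla HeLa cells in charcoal/dextran-treated serum; compounds tested up to 92 uM. After 18 h at 37 C, CCF4 dye reported reporter induction.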
# [4] = target: Peroxisome proliferator-activated receptor delta (Homo sapiens) (UniProt Q03181); assay: qHTS assay for small molecule agonists of peroxisome proliferator-activated receptor delta signaling (AID 588534);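 also: 0% = DMSO basal wells and 100% = positive control agonist at 10 µM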
# Summary of the method: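 Agonist-mode beta-lactamase reporter readout (CCF4 dye, 2 h at RT) after 18 h at 37 °C exposure to a titration; Hill-equation fitting gave EC50 and maximal response.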
# [5] = target: Peroxisome proliferator-activated receptor gamma (Homo sapiens) (UniProt P37231); assay: qHTS assay for small molecule agonists of peroxisome proliferator-activated receptor gamma signaling (AID 588536; active = well fitted curve in the direction sought with a large enough effect in the signal ratio, with a control signal flat, not every such curve was filed as active; the % refers to the signal ratio;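 also: 0% = DMSO basal wells and 100% = rosiglitazone at 2 µM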)
# Summary of the method: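 Using GeneBLAzer HEK293 cells, response was quantified by CCF4 fluorescence and normalized between basal DMSO (0%) and rosiglitazone 2 uM (100%); curves yielded half-maximal stimulation concentration and efficacy.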
# [6] = target: Thyroid hormone receptor beta (Homo sapiens) (UniProt P10828); assay: qHTS assay for small molecule agonists of thyroid hormone receptor beta signaling (AID 588545)
# Summary of the method: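 In this cell-based screen, titrated compounds act on HEK 293 cells held in medium with 2% charcoal/dextran FBS, NEAA and pyruvate for 18 hrs at 37 C. Responses are expressed relative to T3 (10 nM) as 100% and basal DMSO as 0%.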
# [7] = qHTS assay for small molecule antagonists of retinoid X receptor alpha signaling (AID 588546; active = well fitted inhibition curve with a large enough effect in the signal ratio, with a control signal flat, not every such curve was filed as active; the % refers to the signal ratio;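 also: cells stimulated with 9-cis-retinoic acid as agonist; % is scaled to controls: 0 for no effect and ±100 for the full control effect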); conditions: HEK293T RXRa-UAS-bla, beta-lactamase ratio, antagonist mode; measured here: W530 green channel, cytotoxicity proxy
# Summary of the method: (§1)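 Beta-lactamase reporter inhibition, read as CCF4 fluorescence ratio (ex 405, em 460/530 nm) after 2 h at RT. HEK293T UAS-bla cells, 2500/well, were stimulated with 9-cis-RA at 500 or 100 nM final alongside test compound for 18 h at 37 C.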
# [8] = target: Retinoic acid receptor RXR-alpha (Homo sapiens) (UniProt P19793); assay: as above; conditions: HEK293T RXRa-UAS-bla, beta-lactamase ratio, antagonist mode
# Summary of the method: as §1
# [9] = qHTS assay for small molecule activators of the p53 signaling pathway (AID 651743; active = well fitted activation curve with a large enough effect in the signal ratio, not every such curve was filed as active; the % refers to the signal ratio; also: series mostly up to about 92 µM; % of control where 0% means no effect); conditions: HCT-116 p53RE-bla, beta-lactamase FRET ratio, 16 h; activation: stronger effect = higher value
# Summary of the method: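 After 16 hours compound treatment at 37 C, HCT-116 cells stably expressing p53RE-driven beta-lactamase were loaded with LiveBLAzer B/G FRET substrate for 2 hours at room temperature. Fluorescence intensity served as the p53 activation read-out.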
# [10] = qHTS assay for small molecule activators of the nuclear factor-kappa B (NF-kB) signaling pathway (AID 651749; active = well fitted activation curve with a large enough effect in the signal ratio; the % refers to the signal ratio; also: series mostly up to about 77 µM; % of control where 0% means no effect); conditions: NF-kB-bla ME-180 cells, beta-lactamase FRET ratio, 16 h; activation: stronger effect = higher value
# Summary of the method: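 Activation measured after 16 hr compound treatment at 37C, 5% CO2, of 2,000 ME-180 cells/well stably expressing an NF-kB response element–driven beta-lactamase reporter, via FRET-disruption fluorescence.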
# [11] = qHTS assay for environmental chemicals that activate the Aryl hydrocarbon Receptor (AhR) signaling pathway (AID 651777; active = well fitted curve in the direction sought with a large enough effect; an effect the other way counts as inactive or inconclusive; also: % of control where 0% means no effect; nearly all actives have a fitted effect of over 15% in size); conditions: 1A2-DRE human hepatoma cells, luciferase, 24 h; activation: stronger effect = higher value
# Summary of the method: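 Human hepatoma 1A2-DRE cells, stably carrying a dioxin response element and CYP1A2 promoter driving luciferase, were exposed to compounds for 24 hr at 37 C and 5% CO2. Luciferase signal was then read after 30 min One-Glo at room temperature.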
# [12] = target: Peroxisome proliferator-activated receptor alpha (Homo sapiens) (UniProt Q07869); assay: qHTS assay for small molecule agonists of the peroxisome proliferator-activated receptor alpha (PPARalpha) signaling pathway (AID 651778; active = well fitted curve in the direction sought with a large enough effect; an effect the other way counts as inactive or inconclusive; also: % of control where 0% means no effect); conditions: PathHunter PPARalpha complementation, chemiluminescence, 6 h; max response: stronger effect = higher value
# Summary of the method: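 Chemiluminescence from complemented enzyme reported PPARalpha activation in cells after 6 hr of compound treatment at 37 C. The detection reagent was incubated for 60 min at room temperature, and compounds were scored as agonists.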
# [13] = qHTS assay for small molecule agonists of the antioxidant response element (ARE) signaling pathway measured by Nrf2-dependant transcriptional activity - cell viability counter screen (AID 720653; active = well fitted curve in the direction sought with a large enough effect in the repeat runs; an effect the other way counts as inactive or inconclusive; also: % is scaled to controls: 0 for no effect and ±100 for the full control effect); conditions: ARE-bla HepG2 viability, CellTiter-Glo ATP luminescence, 16 h; max response: stronger effect = lower value
# Summary of the method: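 Cytotoxicity counter screen: intracellular ATP quantified by CellTiter-Glo luminescence in the same ARE-bla HepG2 plates, after 16 h compound exposure and a 2 h beta-lactamase substrate step.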
# [14] = qHTS assay for cell viability of HEK293 cells (AID 743288; active = well fitted curve in the direction sought with a large enough effect; an effect the other way counts as inactive or inconclusive; also: % is scaled to controls: 0 for no effect and ±100 for the full control effect; nearly all actives have a fitted effect of over 50% in size); conditions: ATP luminescence (CellTiter-Glo), 18 h; max response: stronger effect = lower value
# Summary of the method: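 HEK293, 18 h, 37 C, ATP luminescence. Cells at 2,000/well were allowed at least 5 h to settle before dosing; CellTiter-Glo developed 30 min at RT.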
# [15] = qHTS assay for cell viability of the p53RE-bla HCT-116 cell line (AID 743292; active = well fitted curve in the direction sought with a large enough effect; an effect the other way counts as inactive or inconclusive; also: % is scaled to controls: 0 for no effect and ±100 for the full control effect; nearly all actives have a fitted effect of over 55% in size)
# Summary of the method: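 CellSensor p53RE-bla HCT-116 cells, 4,000/well, preincubated 5 h at 37 C, then exposed to compounds in DMSO for 16 h at 37 C. Viability read as CellTiter-Glo luminescence (intracellular ATP) after 30 min at room temperature.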
# [16] = target: Nuclear receptor subfamily 1 group I member 2 (Rattus norvegicus) (UniProt Q9R1A7); assay: qHTS assay for small molecule activators of the rat pregnane X receptor (rPXR) signaling pathway (AID 651751; call rule not given here; also: 0% is about no effect); conditions: rPXR reporter cells, luciferase (One-Glo), 24 h
# [17] = target: Retinoic acid receptor RXR-alpha (Homo sapiens) (UniProt P19793); assay: qHTS assay for small molecule agonists of retinoid X receptor alpha signaling (AID 588544);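 also: 0% = DMSO basal wells and 100% = reference agonist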
# [18] = qHTS assay for small molecule agonists of the antioxidant response element (ARE) signaling pathway measured by Nrf2-dependant transcriptional activity (AID 720636; active = well fitted curve in the direction sought with a large enough effect in the repeat runs; an effect the other way counts as inactive or inconclusive; also: % of control where 0% means no effect)
# Summary of the method: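 ARE-luc HepG2 cells carrying an Nrf2-responsive luciferase reporter were plated in medium with 1% dialyzed FBS, left 6 hr at 37 C to attach, then exposed to compound for 16 hr. Luciferase luminescence was read after ONE-Glo addition.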
# [19] = target: Peroxisome proliferator-activated receptor delta (Homo sapiens) (UniProt Q03181); assay: qHTS assay for small molecule antagonists of peroxisome proliferator-activated receptor delta signaling (AID 588535; active = well fitted inhibition curve with a large enough effect in the signal ratio, with a control signal flat, not every such curve was filed as active; the % refers to the signal ratio)
# Summary of the method: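 Titrations were run on PPAR-delta-UAS-bla HEK293T cells in charcoal/dextran-stripped serum, incubated 18 h at 37 C. CCF4 fluorescence (460/530 nm) after 2 h RT; Hill equation yields IC50 and maximal response.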
# [20] = target: Vitamin D3 receptor (Homo sapiens) (UniProt P11473); assay: qHTS assay for small molecule antagonists of vitamin D receptor signaling (AID 588541);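 also: receptor activated by calcitriol during compound treatment; series mostly up to about 77 µM; % is scaled to controls: 0 for no effect and ±100 for the full control effect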
# Summary of the method: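 Antagonist-mode beta-lactamase reporter assay: HEK293T VDR-UAS-bla cells were exposed to titrated compound alongside 1-alpha,25-dihydroxyvitamin D3 at 3 nM final for 16 h. Values were normalized to the 50 nM agonist control and DMSO basal, with IC50 and efficacy from Hill equation fits.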
# Nuclear receptor subfamily 1 group I member 2 (Rattus norvegicus), sequence (Q9R1A7 whole entry, looked up): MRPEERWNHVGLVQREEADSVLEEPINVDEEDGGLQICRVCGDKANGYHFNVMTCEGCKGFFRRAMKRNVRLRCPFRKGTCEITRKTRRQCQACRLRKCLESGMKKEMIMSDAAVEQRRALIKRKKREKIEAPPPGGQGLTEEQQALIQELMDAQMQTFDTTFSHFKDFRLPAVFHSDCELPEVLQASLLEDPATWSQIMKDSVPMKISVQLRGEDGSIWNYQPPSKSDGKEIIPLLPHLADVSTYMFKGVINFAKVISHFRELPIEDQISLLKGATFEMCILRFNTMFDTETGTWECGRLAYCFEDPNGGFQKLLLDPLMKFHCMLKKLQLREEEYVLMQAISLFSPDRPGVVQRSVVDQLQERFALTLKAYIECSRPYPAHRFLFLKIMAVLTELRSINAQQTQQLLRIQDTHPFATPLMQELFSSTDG
# Peroxisome proliferator-activated receptor alpha (Homo sapiens), sequence (Q07869 whole entry, looked up): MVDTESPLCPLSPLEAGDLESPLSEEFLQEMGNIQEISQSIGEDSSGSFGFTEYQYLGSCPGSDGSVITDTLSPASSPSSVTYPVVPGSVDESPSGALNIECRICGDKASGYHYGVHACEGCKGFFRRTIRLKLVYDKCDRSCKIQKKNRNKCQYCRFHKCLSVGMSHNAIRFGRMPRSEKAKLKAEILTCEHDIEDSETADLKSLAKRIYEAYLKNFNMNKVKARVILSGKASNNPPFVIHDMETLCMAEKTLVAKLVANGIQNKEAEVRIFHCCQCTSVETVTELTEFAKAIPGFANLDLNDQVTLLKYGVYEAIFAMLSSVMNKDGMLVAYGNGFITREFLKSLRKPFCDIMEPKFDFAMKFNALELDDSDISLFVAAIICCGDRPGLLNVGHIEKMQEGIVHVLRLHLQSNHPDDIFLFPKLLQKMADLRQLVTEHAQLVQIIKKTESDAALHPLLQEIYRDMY
# Vitamin D3 receptor (Homo sapiens), sequence (P11473 whole entry, looked up): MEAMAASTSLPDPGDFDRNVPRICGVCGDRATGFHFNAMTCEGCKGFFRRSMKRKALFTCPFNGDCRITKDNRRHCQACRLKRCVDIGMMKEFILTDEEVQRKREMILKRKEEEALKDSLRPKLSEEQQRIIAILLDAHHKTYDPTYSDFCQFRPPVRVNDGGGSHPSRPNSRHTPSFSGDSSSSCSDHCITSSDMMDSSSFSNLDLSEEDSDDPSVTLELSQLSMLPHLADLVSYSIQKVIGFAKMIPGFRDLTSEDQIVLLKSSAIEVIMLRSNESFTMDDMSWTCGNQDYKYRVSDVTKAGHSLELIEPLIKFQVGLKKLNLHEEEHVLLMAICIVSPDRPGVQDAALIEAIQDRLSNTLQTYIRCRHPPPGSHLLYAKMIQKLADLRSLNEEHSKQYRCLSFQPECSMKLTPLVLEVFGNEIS
# Retinoic acid receptor RXR-alpha (Homo sapiens), sequence (P19793 whole entry, looked up): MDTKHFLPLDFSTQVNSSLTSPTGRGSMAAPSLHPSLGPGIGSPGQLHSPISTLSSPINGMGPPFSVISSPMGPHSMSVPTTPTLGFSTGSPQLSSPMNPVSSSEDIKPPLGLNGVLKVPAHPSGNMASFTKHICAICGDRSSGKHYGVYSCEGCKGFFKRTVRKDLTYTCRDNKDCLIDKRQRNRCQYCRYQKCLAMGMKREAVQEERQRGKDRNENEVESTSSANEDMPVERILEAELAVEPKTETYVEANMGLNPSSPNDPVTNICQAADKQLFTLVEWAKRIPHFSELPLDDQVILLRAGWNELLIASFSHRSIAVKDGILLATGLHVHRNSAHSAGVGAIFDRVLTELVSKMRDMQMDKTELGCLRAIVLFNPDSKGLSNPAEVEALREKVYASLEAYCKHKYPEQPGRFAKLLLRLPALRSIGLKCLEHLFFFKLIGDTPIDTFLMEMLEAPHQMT
# Peroxisome proliferator-activated receptor gamma (Homo sapiens), sequence (P37231 whole entry, looked up): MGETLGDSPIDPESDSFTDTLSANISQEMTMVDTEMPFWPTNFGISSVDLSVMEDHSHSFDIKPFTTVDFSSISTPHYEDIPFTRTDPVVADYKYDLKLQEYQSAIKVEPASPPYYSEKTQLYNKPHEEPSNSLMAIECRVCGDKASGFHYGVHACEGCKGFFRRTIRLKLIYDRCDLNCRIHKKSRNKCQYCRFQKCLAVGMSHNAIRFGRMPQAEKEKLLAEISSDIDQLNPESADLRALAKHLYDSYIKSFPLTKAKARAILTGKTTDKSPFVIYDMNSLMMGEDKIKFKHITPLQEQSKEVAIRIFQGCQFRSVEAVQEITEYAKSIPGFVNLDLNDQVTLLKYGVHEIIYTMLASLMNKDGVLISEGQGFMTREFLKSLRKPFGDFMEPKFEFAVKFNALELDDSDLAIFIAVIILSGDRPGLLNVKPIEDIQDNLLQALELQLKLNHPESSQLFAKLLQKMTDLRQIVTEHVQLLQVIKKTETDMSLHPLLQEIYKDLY
# Glucocorticoid receptor (Homo sapiens), sequence (P04150 whole entry, looked up): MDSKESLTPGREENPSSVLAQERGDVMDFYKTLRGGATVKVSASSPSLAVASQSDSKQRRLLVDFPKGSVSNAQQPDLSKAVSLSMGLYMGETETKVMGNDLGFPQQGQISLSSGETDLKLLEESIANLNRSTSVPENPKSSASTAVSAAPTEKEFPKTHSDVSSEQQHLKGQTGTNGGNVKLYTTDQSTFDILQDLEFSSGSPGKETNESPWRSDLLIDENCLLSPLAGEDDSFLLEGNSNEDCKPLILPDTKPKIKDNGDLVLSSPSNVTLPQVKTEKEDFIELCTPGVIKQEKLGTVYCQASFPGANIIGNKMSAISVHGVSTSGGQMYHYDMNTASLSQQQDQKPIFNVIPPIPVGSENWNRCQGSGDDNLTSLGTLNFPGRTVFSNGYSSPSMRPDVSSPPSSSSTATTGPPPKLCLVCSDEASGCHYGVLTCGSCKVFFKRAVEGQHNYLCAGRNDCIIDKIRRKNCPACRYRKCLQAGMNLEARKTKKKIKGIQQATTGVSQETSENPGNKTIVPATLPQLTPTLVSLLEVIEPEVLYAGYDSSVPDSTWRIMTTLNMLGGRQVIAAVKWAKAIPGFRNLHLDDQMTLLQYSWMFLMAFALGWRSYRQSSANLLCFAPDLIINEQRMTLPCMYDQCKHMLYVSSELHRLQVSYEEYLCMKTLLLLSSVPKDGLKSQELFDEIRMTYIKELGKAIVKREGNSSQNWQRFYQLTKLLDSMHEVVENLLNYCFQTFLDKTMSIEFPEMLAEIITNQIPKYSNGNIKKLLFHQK
# Estrogen receptor (Homo sapiens), sequence (P03372 whole entry, looked up): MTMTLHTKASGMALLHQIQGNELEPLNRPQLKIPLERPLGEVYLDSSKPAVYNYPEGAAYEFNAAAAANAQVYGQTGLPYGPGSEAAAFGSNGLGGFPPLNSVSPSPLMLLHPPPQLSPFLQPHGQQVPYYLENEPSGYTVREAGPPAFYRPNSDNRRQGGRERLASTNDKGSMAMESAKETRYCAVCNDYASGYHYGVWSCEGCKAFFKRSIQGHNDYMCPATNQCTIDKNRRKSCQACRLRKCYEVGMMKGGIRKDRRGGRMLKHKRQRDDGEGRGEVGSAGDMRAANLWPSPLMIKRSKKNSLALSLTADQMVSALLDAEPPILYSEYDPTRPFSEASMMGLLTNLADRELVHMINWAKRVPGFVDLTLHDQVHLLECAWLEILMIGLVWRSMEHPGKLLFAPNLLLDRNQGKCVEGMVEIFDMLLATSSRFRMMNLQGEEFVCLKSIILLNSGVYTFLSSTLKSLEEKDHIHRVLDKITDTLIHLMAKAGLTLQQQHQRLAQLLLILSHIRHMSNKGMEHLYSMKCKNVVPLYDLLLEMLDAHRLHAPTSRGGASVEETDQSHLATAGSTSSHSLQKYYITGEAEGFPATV
# Thyroid hormone receptor beta (Homo sapiens), sequence (P10828 whole entry, looked up): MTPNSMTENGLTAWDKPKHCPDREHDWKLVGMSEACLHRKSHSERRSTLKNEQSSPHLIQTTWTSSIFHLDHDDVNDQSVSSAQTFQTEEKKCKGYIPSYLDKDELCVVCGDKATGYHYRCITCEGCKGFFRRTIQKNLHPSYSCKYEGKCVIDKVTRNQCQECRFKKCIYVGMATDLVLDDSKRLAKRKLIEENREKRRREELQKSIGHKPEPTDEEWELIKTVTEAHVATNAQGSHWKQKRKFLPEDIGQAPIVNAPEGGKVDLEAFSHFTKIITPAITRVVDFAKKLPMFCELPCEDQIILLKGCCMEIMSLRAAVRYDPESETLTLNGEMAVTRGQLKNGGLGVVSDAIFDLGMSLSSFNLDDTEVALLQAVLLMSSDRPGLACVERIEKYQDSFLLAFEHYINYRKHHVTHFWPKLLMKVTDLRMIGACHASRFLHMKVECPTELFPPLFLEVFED
# Peroxisome proliferator-activated receptor delta (Homo sapiens), sequence (Q03181 whole entry, looked up): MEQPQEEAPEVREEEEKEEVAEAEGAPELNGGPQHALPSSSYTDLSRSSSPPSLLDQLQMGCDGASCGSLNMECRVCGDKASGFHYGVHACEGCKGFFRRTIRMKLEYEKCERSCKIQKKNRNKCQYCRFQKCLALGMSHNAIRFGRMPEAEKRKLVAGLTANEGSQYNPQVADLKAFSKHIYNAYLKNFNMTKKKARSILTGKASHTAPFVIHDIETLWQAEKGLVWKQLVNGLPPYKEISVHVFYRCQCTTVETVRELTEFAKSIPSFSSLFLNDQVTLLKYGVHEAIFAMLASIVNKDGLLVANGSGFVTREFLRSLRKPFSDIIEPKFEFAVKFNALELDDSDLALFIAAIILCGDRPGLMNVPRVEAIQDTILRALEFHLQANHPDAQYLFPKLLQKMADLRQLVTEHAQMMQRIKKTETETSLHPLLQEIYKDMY
SMILES,outcome [1],Potency [2],activation [3],outcome [4],Potency [5],Potency [6],max response [7],max response [8],activation [9],activation [10],activation [11],max response [12],max response [13],max response [14],Potency [15],max response [16],Potency [17],Potency [18],Potency [19],Potency [20]
CC(=O)[C@H]1[C@H](C#N)C[C@H]2[C@@H]3CC=C4C[C@@H](O)CC[C@]4(C)[C@H]3CC[C@@]21C,inactive,–,–,–,–,–,–,–,–,–,–,–,–,–,–,–,–,–,–,–
Clc1ccc(-c2cc(Cl)c(Cl)cc2Cl)cc1Cl,–,inactive,-2.9% (inactive),inactive,inactive,inactive,-9.16%,4.83% (inactive),-5.87% (inactive),5.08% (inactive),1.74% (inactive),0.243% (inactive),3.45% (inactive),-23.9% (inactive),inactive,-1.84% (inactive),–,–,–,–
CNC(=O)O/N=C/C(C)(C)S(C)(=O)=O,–,inactive,9.32% (inactive),–,inactive,–,-10.7%,0.762% (inactive),-2.46% (inactive),-1.23% (inactive),-0.939% (inactive),-0.004% (inactive),1.38% (inactive),0.485% (inactive),inactive,1.26% (inactive),inactive,inactive,–,–
CCCCOCCOC(C)=O,–,inactive,-12.9% (inactive),inactive,inactive,inactive,-13.5%,-8.99% (inactive),0.23% (inactive),–,0.977% (inactive),0.401% (inactive),-5.86% (inactive),-2.95% (inactive),–,2.29% (inactive),inactive,–,inactive,inactive
COC[C@H](C)N(C(=O)CCl)c1c(C)csc1C,inactive,inactive,-4.92% (inactive),inactive,inactive,inactive,-0.446%,-19.4% (inactive),-5.41% (inactive),-0.69% (inactive),-2.7% (inactive),-0.842% (inactive),0.25% (inactive),-14.5% (inactive),inactive,0.618% (inactive),–,–,inactive,inactive
Cc1cccc2sc3nncn3c12,–,inactive,–,inactive,inactive,inactive,-10.6%,2.1% (inactive),2.35% (inactive),0.0956% (inactive),-0.0294% (inactive),-0.811% (inactive),0.787% (inactive),-3.66% (inactive),inactive,–,inactive,–,inactive,–
CC(C)=CC1[C@H](C(=O)OCc2cccc(Oc3ccccc3)c2)C1(C)C (stereo partly specified),inactive,inactive,1.86% (inactive),inactive,–,inactive,-13.6%,3.36% (inactive),-1.37% (inactive),–,-0.0338% (inactive),-1.72% (inactive),-3.94% (inactive),-10.6% (inactive),inactive,–,inactive,inactive,inactive,inactive
O=C(O)C(F)(F)C(F)(F)C(F)(F)C(F)(F)C(F)(F)C(F)(F)C(F)(F)C(F)(F)F,–,inactive,-0.386% (inactive) and 5.13% (inactive),inactive,inactive,inactive,-12.8% and -2.74%,2.77% (inactive) and -39.3% (inactive),1.7% (inactive),–,2.07% (inactive) and 1.12% (inactive),-1.46% (inactive) and 5.33% (inactive),4.68% (inactive) and -1.78% (inactive),-7.25% (inactive) and -13% (inactive),inactive,1.17% (inactive) and 2.66% (inactive),inactive,inactive,inactive,inactive
CCCCC(O)(Cn1cncn1)c1ccc(Cl)cc1Cl (stereo unspecified),inactive,inactive,–,–,–,–,-3.36%,-17.2% (inactive),-5.41% (inactive),0.388% (inactive),2.7% (inactive),9.57% (inactive),–,-16.7% (inactive),inactive,–,–,inactive,inactive,–
CC(C)(C)C(O)C(Oc1ccc(-c2ccccc2)cc1)n1cncn1 (stereo unspecified),inactive,inactive,–,–,inactive,inactive,–,–,6.28% (inactive),-1.06% (inactive),0.741% (inactive),1.37% (inactive),–,-21.2% (inactive),inactive,–,–,inactive,inactive,inactive
COP(=O)(OC)SCn1c(=O)oc2cc(Cl)cnc21,inactive,inactive,–,inactive,inactive,–,–,–,13.8% (inactive),-1.51% (inactive),–,-1.8% (inactive),-47.9% (inactive),-26% (inactive),inactive,-7.83% (inactive),–,inactive,–,–
CCOc1nc(F)cc2nc(S(=O)(=O)Nc3c(Cl)cccc3Cl)nn12,inactive,inactive,0.859% (inactive),inactive,–,inactive,6.95%,-25.7% (inactive),1.78% (inactive),0.211% (inactive),-0.921% (inactive),-2.41% (inactive),–,-11.2% (inactive),inactive,1.99% (inactive),inactive,inactive,inactive,–
CCCCOCN(C(=O)CCl)c1c(CC)cccc1CC,inactive,inactive,-1.18% (inactive),inactive,–,inactive,–,–,-3.79% (inactive),-3.81% (inactive),-2.46% (inactive),0.0844% (inactive),–,-23.1% (inactive),inactive,3.67% (inactive),–,–,–,–
